Screening data: PubChem BioAssay, several laboratories
Only some compounds are listed: those with a hit (about 3.2% of all), similar ones and a draw of the others.
CHT allo act: allosterically activates the human high affinity choline transporter | Q9GZV3 | CHT-expressing cells, membrane potential dye, choline EC20; hits give high values; LV-AA mutant CHT in HEK293 cells | B-score at 10 µM | hit rate 0.49% among 310,000 | AID 488977;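 active = initial fluorescence not abnormally high and integrated response B-score, plate-corrected, over 3 SD above library mean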
Target sequence (Q9GZV3 whole entry, looked up): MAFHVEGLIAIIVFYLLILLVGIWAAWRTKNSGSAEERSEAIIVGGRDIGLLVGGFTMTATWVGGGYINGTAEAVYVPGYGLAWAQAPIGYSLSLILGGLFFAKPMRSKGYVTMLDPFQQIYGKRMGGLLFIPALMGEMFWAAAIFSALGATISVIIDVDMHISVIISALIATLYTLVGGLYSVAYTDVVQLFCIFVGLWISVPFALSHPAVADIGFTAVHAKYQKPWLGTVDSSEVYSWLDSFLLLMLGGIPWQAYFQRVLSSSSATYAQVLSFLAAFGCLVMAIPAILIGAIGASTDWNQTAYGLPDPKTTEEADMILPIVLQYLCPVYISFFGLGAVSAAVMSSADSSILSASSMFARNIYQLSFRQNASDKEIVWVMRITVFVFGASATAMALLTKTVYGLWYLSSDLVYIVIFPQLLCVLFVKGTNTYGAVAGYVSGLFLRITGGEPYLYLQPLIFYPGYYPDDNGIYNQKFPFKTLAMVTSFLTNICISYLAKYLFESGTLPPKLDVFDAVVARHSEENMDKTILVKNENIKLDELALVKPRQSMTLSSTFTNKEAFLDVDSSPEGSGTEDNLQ
CHT inh: inhibitors of human choline transporter CHT. Q9GZV3. CHT-expressing cells, membrane potential dye, choline response; hits give low values. B-score at 10 µM. hit rate 0.86% among 310,000. AID 488975;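 active = B-score over 3 SD under the library average, and starting fluorescence ratio not unusually high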;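 note: choline stimulus applied at its EC90 after an EC20 pre-addition; B-score computed on integrated fluorescence ratio after choline addition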
ANO1 activ: mouse TMEM16A channel activation, primary screen | hit rate 0.3% among 340,000 | AID 623877 | B-score at 10 µM | HEK293 TMEM16A/YFP-H148Q/I152L, iodide quench fluorescence; hits give low values | Q8BHY3;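 active = fluorescence-ratio B-score plate-corrected deviation score at least 3 library SD below zero, with starting fluorescence score within 5 deviations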;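 note: channel opened by trigger with iodide after compound preincubation; score built on the fluorescence ratio of max minus min over baseline; more negative score means more quench and so TMEM16A activation or potentiation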
PHOSPHO1 block: inhibitors of human PHOSPHO1 phosphatase | hit rate 1.1% among 290,000 | Q8TCT1 | recombinant PHOSPHO1, absorbance phosphatase assay | inhibition, % at 13.3 µM; in the data active = inhibition above about 60%
HDAC3 inhib: inhibitors of human histone deacetylase 3; inhibition, % at 8.3 µM; O15379; hit rate 0.15% among 320,000; recombinant HDAC3, fluorogenic peptide/trypsin coupled, fluorescence; in the data active = inhibition above about 26%, passing the limit was not always enough; inconclusive = no clear call, values can overlap the other calls
TMEM16A inh: mouse TMEM16A channel inhibition, primary screen | normalized B-score (activity score, 25-100; higher = stronger inhibition) at 10 µM | AID 588511 | Q8BHY3 | HEK293 TMEM16A/YFP iodide influx fluorescence, ionomycin | hit rate 1.2% among 310,000;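 active = ratio plate-corrected score three or more library SD toward inhibition, starting fluorescence score within five deviations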;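 note: score derived from kinetic fluorescence span divided by baseline fluorescence per well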
TMEM16A reconf: TMEM16A (mouse) chloride channel inhibition, re-confirmation; AID 652189; hit rate 39% among 2,300; inhibition, % at 10 µM; HEK293 TMEM16A/YFP-H148Q, iodide quench fluorescence; ionomycin added to raise cell calcium; shares compounds with TMEM16A inh;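 active = mean duplicate percent inhibition, scaled so buffer wells are 0 and the reference blocker 100, over three buffer SD above buffer mean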
HEK293 Ca mobil: calcium mobilization counter-screen hit for TMEM16A inhibitor series; shares compounds with TMEM16A inh; AID 652231; hit rate 2% among 2,300; TMEM16A/YFP HEK293, Fluo4 calcium mobilization; calcium response (% of ionomycin), % at 10 µM;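 active = duplicate-averaged calcium signal over 20% of the ionomycin maximum, relative to buffer baseline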;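 note: each well's signal is peak minus trough fluorescence divided by its pre-addition baseline; 0% = buffer wells and 100% = ionomycin wells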
Parental YFP cnt: acts in parental YFP-HEK293 cells lacking TMEM16A, counter-screen | shares compounds with TMEM16A inh | iodide YFP quench, ionomycin | YFP ratio F(max-min)/F0 at 10 µM | 2,300 tested, under 10 active;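 active = yellow fluorescent protein signal ratio exceeding the buffer control mean by over 5 SD of those controls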;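 note: ratio is mean of duplicate wells from kinetic YFP trace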
ClC-1 rat inh: blocks the rat ClC-1 voltage-dependent chloride channel. shares compounds with TMEM16A inh. CHO ClC-1-YFP, iodide influx fluorescence quench; iodide control reads 0, buffer control 100. ratio percent, % at 10 µM. 2,300 tested, under 10 active. AID 652236;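 active = duplicate-mean ratio percent above the mean of iodide-only control wells, which defines zero, plus 5 of their SD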;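 note: higher percent means stronger block of ClC-1 iodide influx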
Starred values were filed as active, the others as inactive; i = inactive; ? = inconclusive; . = not tested or not shown.

SMILES	CHT allo act	CHT inh	ANO1 activ	PHOSPHO1 block	HDAC3 inhib	TMEM16A inh	TMEM16A reconf	HEK293 Ca mobil	Parental YFP cnt	ClC-1 rat inh
CCN(CC)S(=O)(=O)c1cccc(C(=O)OCC(=O)c2ccc3c(c2)NC(=O)CO3)c1	i	i	i	-21	-11	25*	i	i	-1.1	-2
CCOC(=O)c1sc(NC(=O)c2ccncc2)c(C#N)c1C	i	i	i	14	.	25*	35%*	i	-1.1	-23
O=C(NCC(c1ccco1)N1CCCCC1)c1cccc(S(=O)(=O)Nc2ccccc2Cl)c1 (centres undefined)	i	i	i	43	-2	i	.	.	.	.
CCC(=O)N1c2ccc(S(=O)(=O)N3CCN(c4ccc([N+](=O)[O-])cc4)CC3)cc2CC1C (centres undefined)	i	i	i	27	-4	25*	i	i	-1.2	-18
Nc1ncnc2c1ncn2[C@@H]1O[C@H](CO)C[C@H]1O	i	i	i	.	1	100*	i	i	-0.91	-4
O=C(NC(=O)c1cccc(F)c1)Nc1nc(-c2ccc(F)cc2)cc(C(F)(F)F)n1	i	i	i	16	1	i	.	.	.	.
CCOC(=O)C1=C(c2ccccc2)OC(N)=C(C#N)C1c1ccco1 (centres undefined)	i	i	i	7	7	25*	i	i	-0.86	-4
Cn1c(=O)n(-c2ccccc2)c(=O)c2c3c(sc21)COC(C)(C)C3	i	i	i	16	-13	i	.	.	.	.
CC(C)(C)C(=O)NC(=S)NNC(=O)c1ccncc1	i	i	i	20	6	i	.	.	.	.
Cc1cc2ncn(CCC(=O)NC3CCCC3)c2cc1C	i	i	i	46	15	i	.	.	.	.
Cc1ccc(N/C=C2\C(=O)N(c3ccc(F)cc3F)C(c3cccnc3)S2(=O)=O)cc1 (centres undefined)	i	i	i	23	9	i	.	.	.	.
O=C(O)c1ccc(N2C(=O)CC(SC(=NCc3ccc4c(c3)OCO4)Nc3ccccc3)C2=O)cc1 (centres undefined)	i	i	i	23	-6	i	.	.	.	.
CC12CC(c3ccccc3O1)N(C(=O)c1ccco1)C(=S)N2c1ccc(F)cc1 (centres undefined)	i	i	i	71*	1	i	i	i	-1.2	4
CCOc1cc([C@@H]2C[C@H]3CN(c4ccccc4)C(=O)[C@]34CCCN24)ccc1OC	i	i	i	31	-6	i	.	.	.	.
Cc1ccc(NC(=O)c2c(C(F)(F)F)nn(C)c2SCc2cccc(C(F)(F)F)c2)cc1C	i	i	i	-125	-3	100*	i	i	-0.98	-8
COc1ccc(CCNC(=O)Cc2cc(OC)c(OC)cc2Br)cc1OC	i	i	i	20	-1	i	.	.	.	.
CC1=CC(C)(C)N(C(=O)c2ccc(F)cc2)c2cc3c(cc21)OCO3	i	i	i	4	8	100*	58%*	i	-1	-13
CCOC(=O)c1cn(Cc2ccccc2)c(C(=O)OC(C)(C)C)c1O	i	i	i	.	15	100*	32%*	i	-0.98	-9
COc1ccc(C2CC(=O)C=C(NCc3ccccc3)C2)cc1 (centres undefined)	i	i	i	27	1	i	.	.	.	.
CC(C)(C)c1cc(C(c2cccnc2)N2CCN(CCO)CC2)cc(C(C)(C)C)c1O (centres undefined)	i	i	i	23	16	100*	68%*	i	-1.1	-42
O=C(C1CCN(S(=O)(=O)c2ccc(Br)cc2)CC1)N1CCOCC1	i	i	i	14	1	i	.	.	.	.
CC(C)CN(C(=O)CCNC(=O)c1ccc([N+](=O)[O-])cc1)C1CCS(=O)(=O)C1 (centres undefined)	.	.	i	.	7	.	.	.	.	.
O=C(NCC1CCCO1)c1cccc(S(=O)(=O)Nc2cccc(C(F)(F)F)c2)c1 (centres undefined)	.	.	i	.	4	.	.	.	.	.
Cc1ccc(OCc2nc(C#N)c(NCc3ccco3)o2)cc1	i	i	i	9	2	i	.	.	.	.
CCCOC(=O)/C(C(N)=NCc1ccccc1)=C(\O)OCCC	i	i	i	39	15	100*	i	i	-0.87	-10
SMILES	CHT allo act	CHT inh	ANO1 activ	PHOSPHO1 block	HDAC3 inhib	TMEM16A inh	TMEM16A reconf	HEK293 Ca mobil	Parental YFP cnt	ClC-1 rat inh
CCOc1ccc(NCc2nc3ccccc3n2CCOc2ccccc2)cc1	i	i	i	-3	10	i	.	.	.	.
CC12CN(C(=O)c3ccc([N+](=O)[O-])cc3)CC(C)(CN(C(=O)c3ccc([N+](=O)[O-])cc3)C1)C2=O	i	i	.	15	-2	i	.	.	.	.
CCCCOC(=O)n1c(=O)oc2ccc(S(=O)(=O)N3CCCCC3)cc21	i	i	i	23	0	25*	20%*	i	-1	-8
CCOC(=O)c1cc(C)n(S(=O)(=O)c2ccc(C)cc2)c1C	i	i	i	18	5	100*	18%*	i	-1.1	-4
COc1ccc(C)cc1S(=O)(=O)N(C)CC(=O)Nc1ccc2c(c1)OCCO2	i	i	i	14	-6	i	.	.	.	.
CC1(C)CC(=O)C/C(=N\NC(=O)C2CC23CCC3)C1 (centres undefined)	i	i	i	41	0	i	.	.	.	.
CC(C)CN1C(=O)c2ccc(C(=O)Nc3ccncc3)cc2C1=O	i	i	i	-30	5	25*	27%*	i	-0.99	-18
Cc1ccc(C(=O)COC(=O)CCC(=O)Nc2cccc(Cl)c2)cc1[N+](=O)[O-]	i	i	i	31	6	100*	i	i	-0.91	-14
CC(C)CC(=O)Nc1ccc(C(=O)COC(=O)C2=COCCO2)cc1	i	i	i	.	2	i	.	.	.	.
COC1C=CC(CNC(=O)c2cc3c(=O)n4cccc(C)c4nc3n2C)(OC)O1 (centres undefined)	i	i	i	2	-30	i	.	.	.	.
Cc1nc(C(F)(F)F)c(C(=O)NC(=O)Nc2ccc(OC(F)(F)F)cc2)s1	i	i	i	33	-6	100*	i	i	-1.1	4
Cc1cc(C)n(C2CC(=O)N(c3ccccc3)C2=O)n1 (centres undefined)	i	i	i	-2	-2	i	.	.	.	.
